Several values for one entry are separate records, joined by “and”; a condition that tells them apart may be missing. Equal values may be shown once. Inconclusive results are not listed. Activity calls are given as the source filed them. Unless noted, calls follow the shape of the full dose curve.

Experiment [1] has as its target Estrogen receptor (Homo sapiens) (UniProt P03372). The experiment in a line: qHTS assay for small molecule antagonists of estrogen receptor alpha signaling (AID 588513; active = well fitted curve in the direction sought with a large enough effect in the signal ratio, with a control signal flat, not every such curve was filed as active; the % refers to the signal ratio; also: potency is read from the fitted curve at half-maximal effect). The gist of the method: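 ER-alpha-UAS-bla GripTite HEK 293 cells in medium with 2% charcoal/dextran-treated FBS were preincubated 4 h at 37 C, dosed with compound (1:2 titration), stimulated with 0.5nM 17-beta-estradiol for 18 h, then read by CCF4 beta-lactamase fluorescence.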

Experiment [2] has the same target. As to the kind of experiment: qHTS assay for small molecule agonists of estrogen receptor alpha signaling (AID 588514).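 Also: 0% = vehicle only and 100% = reference agonist; nearly all actives have a fitted effect of over 70% in size.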 In a few lines: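 Cells were plated at 5000/well, incubated 4 hrs at 37 C, dosed with compound titration series, incubated 18 hrs at 37 C, loaded with CCF4 dye for 2 hrs at RT, then fluorescence was read.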
The target of experiment [3] is Glucocorticoid receptor (Homo sapiens) (UniProt P04150). As to the kind of experiment: qHTS assay for small molecule antagonists of glucocorticoid receptor signaling (AID 588533; active = well fitted inhibition curve with a large enough effect in the signal ratio, with a control signal flat, not every such curve was filed as active; the % refers to the signal ratio;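 also: cells stimulated with 2 nM dexamethasone as agonist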; also: potency is read from the fitted curve at half-maximal effect). The gist of the method: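 Antagonist-mode qHTS: compound titrations added to GRE-bla HeLa cells, then dexamethasone 2 nM final; 18 h, 37 C. CCF4 FRET fluorescence normalized to dexamethasone and DMSO; IC50 from Hill fit.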

Experiment [4] concerns the target Peroxisome proliferator-activated receptor delta (Homo sapiens) (UniProt Q03181). The experiment in a line: qHTS assay for small molecule agonists of peroxisome proliferator-activated receptor delta signaling (AID 588534).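 Also: 0% = DMSO basal wells and 100% = positive control agonist at 10 µM.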 The gist of the method: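 Fluorescence from CCF4 substrate cleavage by beta-lactamase reporter, read 2 hrs at RT, measured agonist activity. Compounds were tested with 18 hrs exposure at 37 C. Concentration-response data fitted to Hill equation.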

The target of experiment [5] is Peroxisome proliferator-activated receptor gamma (Homo sapiens) (UniProt P37231). The experiment in a line: qHTS assay for small molecule agonists of peroxisome proliferator-activated receptor gamma signaling (AID 588536; active = well fitted curve in the direction sought with a large enough effect in the signal ratio, with a control signal flat, not every such curve was filed as active; the % refers to the signal ratio;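 also: 0% = DMSO basal wells and 100% = rosiglitazone at 2 µM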). The gist of the method:
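Ratiometric blue/green fluorescence (405 nm excitation; 460 and 530 nm emission) from CCF4-loaded HEK293 reporter cells serves as signal. Exposure to test compounds lasts 16 h at 37 C in medium containing 1% charcoal/dextran-treated serum.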

Experiment [6] shares this target. As to the kind of experiment: qHTS assay for small molecule antagonists of peroxisome proliferator-activated receptor gamma signaling (AID 588537; active = well fitted inhibition curve with a large enough effect in the signal ratio, with a control signal flat, not every such curve was filed as active; the % refers to the signal ratio;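 also: reporter cells co-stimulated with 50 nM rosiglitazone agonist during compound treatment; % of control where 0% means no effect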). The gist of the method: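 We seeded GeneBLAzer HEK293 reporter cells at 3000 per well, allowed 6-6.5 h attachment at 37 C, then co-treated with test compound titrations and 50 nM rosiglitazone overnight (16 h). Inhibition was quantified from 460/530 nm emission ratios.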

A short description of experiment [7]: qHTS assay for small molecule agonists of retinoid X receptor alpha signaling (AID 588544).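 As to activation: 0% = DMSO basal wells and 100% = reference agonist.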 The following applies: HEK293T RXRa-UAS-bla, beta-lactamase reporter, 18 h; 530 nm emission.
For experiment [8], the target named is Retinoic acid receptor RXR-alpha (Homo sapiens) (UniProt P19793). The description is as above.
The target in experiment [9] is Thyroid hormone receptor beta (Homo sapiens) (UniProt P10828). As to the kind of experiment: qHTS assay for small molecule agonists of thyroid hormone receptor beta signaling (AID 588545).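 Also: 0% = DMSO only and 100% = 10 nM T3.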 The gist of the method: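 TR-UAS-bla GripTite HEK 293 cells (2500/well, medium with 2% charcoal/dextran FBS) were treated in agonist mode for 18 h at 37 C, titrated. Beta-lactamase was read by CCF4 ratio after 2 h; normalized to 10 nM T3 (100%) and DMSO, Hill-fitted for EC50 and efficacy.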

The nature of experiment [10]: qHTS assay for small molecule antagonists of retinoid X receptor alpha signaling (AID 588546; active = well fitted inhibition curve with a large enough effect in the signal ratio, with a control signal flat, not every such curve was filed as active; the % refers to the signal ratio;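 also: cells stimulated with 9-cis-retinoic acid as agonist; % is scaled to controls: 0 for no effect and ±100 for the full control effect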). To be noted: HEK293T RXRa-UAS-bla, beta-lactamase ratio, antagonist mode; measured here: W530 green channel, cytotoxicity proxy. In a few lines: (§1)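 Beta-lactamase reporter inhibition, read as CCF4 fluorescence ratio (ex 405, em 460/530 nm) after 2 h at RT. HEK293T UAS-bla cells, 2500/well, were stimulated with 9-cis-RA at 500 or 100 nM final alongside test compound for 18 h at 37 C.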

For experiment [11], the target named is Retinoic acid receptor RXR-alpha (Homo sapiens) (UniProt P19793). The description is as above. To be noted: HEK293T RXRa-UAS-bla, beta-lactamase ratio, antagonist mode. The gist of the method:
as §1

The nature of experiment [12]: qHTS assay for small molecule activators of the p53 signaling pathway (AID 651743; active = well fitted activation curve with a large enough effect in the signal ratio, not every such curve was filed as active; the % refers to the signal ratio; also: potency is read from the fitted curve at half-maximal effect; as to activation: series mostly up to about 92 µM; % of control where 0% means no effect). The following applies: HCT-116 p53RE-bla, beta-lactamase FRET ratio, 16 h; activation: stronger effect = higher value. The gist of the method: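 Cell-based beta-lactamase reporter (p53 response elements, HCT-116 background). After a 5-hour preincubation, cells received compound for 16 hours at 37 C; substrate development ran 2 hours at room temperature.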

The nature of experiment [13]: qHTS assay for environmental chemicals that activate the Aryl hydrocarbon Receptor (AhR) signaling pathway (AID 651777; active = well fitted curve in the direction sought with a large enough effect; an effect the other way counts as inactive or inconclusive; also: % of control where 0% means no effect; nearly all actives have a fitted effect of over 15% in size). To be noted: 1A2-DRE human hepatoma cells, luciferase, 24 h; activation: stronger effect = higher value. In a few lines:
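Luminescence (One-Glo, 30 min, room temperature) reports AhR-driven luciferase in stably transfected human hepatoma cells bearing DRE and CYP1A2 promoter. Cells (1,200/well) were treated with compound for 24 hr at 37 C in qHTS format.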

Experiment [14] has as its target Peroxisome proliferator-activated receptor alpha (Homo sapiens) (UniProt Q07869). As to the kind of experiment: qHTS assay for small molecule agonists of the peroxisome proliferator-activated receptor alpha (PPARalpha) signaling pathway (AID 651778; active = well fitted curve in the direction sought with a large enough effect; an effect the other way counts as inactive or inconclusive; also: % of control where 0% means no effect). The following applies: PathHunter PPARalpha complementation, chemiluminescence, 6 h; max response: stronger effect = higher value. The gist of the method:
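Cells plated at 2,000/well and held overnight at 37 C, 5% CO2, then compound added by pin tool for 6 hr; after PathHunter detection reagent and 60 min at room temperature, chemiluminescence from enzyme complementation was read.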

A short description of experiment [15]: qHTS assay for small molecule agonists of the antioxidant response element (ARE) signaling pathway measured by Nrf2-dependant transcriptional activity (AID 720636; active = well fitted curve in the direction sought with a large enough effect in the repeat runs; an effect the other way counts as inactive or inconclusive; also: % of control where 0% means no effect). The gist of the method:
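Nrf2-dependent transcription read as ONE-Glo luciferase signal from ARE-luc HepG2 reporter cells after 16 hr compound treatment at 37 C, 5% CO2, in assay medium with 1% dialyzed FBS.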

Experiment [16] can be described thus: qHTS assay for small molecule agonists of the antioxidant response element (ARE) signaling pathway measured by Nrf2-dependant transcriptional activity - cell viability counter screen (AID 720653; active = well fitted curve in the direction sought with a large enough effect in the repeat runs; an effect the other way counts as inactive or inconclusive; also: % is scaled to controls: 0 for no effect and ±100 for the full control effect). To be noted: ARE-bla HepG2 viability, CellTiter-Glo ATP luminescence, 16 h; max response: stronger effect = lower value. In a few lines:
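ARE-bla HepG2 cells (2,000/well) rested 5 hrs at 37C/5% CO2, then exposed to compounds in DMSO for 16 hrs. Viability was read in the same wells as intracellular ATP by luminescence, 30 min at room temperature after reagent addition.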

Experiment [17] can be described thus: qHTS assay for cell viability of the p53RE-bla HCT-116 cell line (AID 743292; active = well fitted curve in the direction sought with a large enough effect; an effect the other way counts as inactive or inconclusive; also: nearly all actives have a fitted effect of over 55% in size; also: potency is read from the fitted curve at half-maximal effect). In a few lines: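 ATP-based luminescent viability (CellTiter-Glo, 30 min RT) after 16 h compound treatment at 37 C of p53RE-bla HCT-116 cells, seeded at 4,000 cells/well and rested 5 h before dosing.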
For experiment [18], the target named is Vitamin D3 receptor (Homo sapiens) (UniProt P11473). As to the kind of experiment: qHTS assay for small molecule antagonists of vitamin D receptor signaling (AID 588541).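 Also: receptor activated by calcitriol during compound treatment; series mostly up to about 77 µM; % is scaled to controls: 0 for no effect and ±100 for the full control effect.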 In a few lines:
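VDR-UAS-bla HEK293T cells (2000/well, 2% charcoal-stripped FBS) were treated with titrated compounds plus 1-alpha,25-dihydroxyvitamin D3 (50 nM or 3 nM final) for 16 h at 37 C. CCF4 beta-lactamase fluorescence was read; Hill fits gave IC50.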

A short description of experiment [19]: qHTS assay for cell viability of HEK293 cells (AID 743288; active = well fitted curve in the direction sought with a large enough effect; an effect the other way counts as inactive or inconclusive; also: % is scaled to controls: 0 for no effect and ±100 for the full control effect; nearly all actives have a fitted effect of over 50% in size). To be noted: ATP luminescence (CellTiter-Glo), 18 h; max response: stronger effect = lower value. The gist of the method: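 Parental HEK293 cells were seeded at 2,000 cells/well, rested at least 5 h at 37 C, then exposed to compounds in DMSO for 18 h at 37 C. Viability was read as ATP-dependent luciferase luminescence after 30 min at room temperature.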

In experiment [20] the target is Thyroid hormone receptor beta (Homo sapiens) (UniProt P10828). The experiment in a line: qHTS assay for small molecule antagonists of thyroid hormone receptor beta signaling (AID 588547; active = well fitted inhibition curve with a large enough effect in the signal ratio, with a control signal flat, not every such curve was filed as active; the % refers to the signal ratio;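 also: cells stimulated with 0.4 nM T3 agonist during compound exposure; series mostly up to about 77 µM; % is scaled to controls: 0 for no effect and ±100 for the full control effect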). To be noted: TR-UAS-bla HEK293, beta-lactamase ratio, antagonist mode, 18 h. The gist of the method:
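TR-UAS-bla GripTite HEK293 cells in 2% charcoal/dextran FBS medium were preincubated 4 h at 37 C, given compound (0.59 nM to 92 uM) plus 0.4 nM T3 (final) for 18 h, then CCF4 for 2 h at RT; Hill fit gave IC50.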

Peroxisome proliferator-activated receptor gamma (Homo sapiens), sequence (P37231 whole entry, looked up): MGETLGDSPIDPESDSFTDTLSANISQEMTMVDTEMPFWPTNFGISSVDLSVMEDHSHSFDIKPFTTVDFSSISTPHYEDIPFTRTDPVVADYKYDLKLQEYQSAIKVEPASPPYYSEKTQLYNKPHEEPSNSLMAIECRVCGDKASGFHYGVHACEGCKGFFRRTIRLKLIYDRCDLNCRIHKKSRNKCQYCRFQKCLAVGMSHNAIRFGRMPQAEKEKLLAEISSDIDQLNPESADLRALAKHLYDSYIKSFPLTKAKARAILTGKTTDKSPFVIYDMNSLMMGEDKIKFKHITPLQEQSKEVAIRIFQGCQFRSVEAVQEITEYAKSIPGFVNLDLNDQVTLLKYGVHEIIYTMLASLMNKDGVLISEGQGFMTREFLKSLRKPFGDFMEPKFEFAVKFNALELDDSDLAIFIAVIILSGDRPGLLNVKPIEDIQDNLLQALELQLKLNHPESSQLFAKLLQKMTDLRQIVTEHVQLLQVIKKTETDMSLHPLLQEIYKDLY
Peroxisome proliferator-activated receptor alpha (Homo sapiens), sequence (Q07869 whole entry, looked up): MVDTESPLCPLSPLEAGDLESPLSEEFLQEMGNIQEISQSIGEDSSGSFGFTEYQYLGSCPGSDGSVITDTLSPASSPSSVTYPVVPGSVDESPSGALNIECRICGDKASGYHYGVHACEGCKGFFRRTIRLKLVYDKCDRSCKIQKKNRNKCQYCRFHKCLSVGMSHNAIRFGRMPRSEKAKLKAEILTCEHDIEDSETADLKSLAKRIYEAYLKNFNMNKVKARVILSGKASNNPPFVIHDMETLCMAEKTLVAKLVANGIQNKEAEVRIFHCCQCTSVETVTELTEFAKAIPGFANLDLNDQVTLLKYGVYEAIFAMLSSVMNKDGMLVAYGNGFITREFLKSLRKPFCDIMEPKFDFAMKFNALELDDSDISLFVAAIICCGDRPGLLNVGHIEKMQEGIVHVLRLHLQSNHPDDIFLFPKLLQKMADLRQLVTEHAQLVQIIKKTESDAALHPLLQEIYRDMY
Vitamin D3 receptor (Homo sapiens), sequence (P11473 whole entry, looked up): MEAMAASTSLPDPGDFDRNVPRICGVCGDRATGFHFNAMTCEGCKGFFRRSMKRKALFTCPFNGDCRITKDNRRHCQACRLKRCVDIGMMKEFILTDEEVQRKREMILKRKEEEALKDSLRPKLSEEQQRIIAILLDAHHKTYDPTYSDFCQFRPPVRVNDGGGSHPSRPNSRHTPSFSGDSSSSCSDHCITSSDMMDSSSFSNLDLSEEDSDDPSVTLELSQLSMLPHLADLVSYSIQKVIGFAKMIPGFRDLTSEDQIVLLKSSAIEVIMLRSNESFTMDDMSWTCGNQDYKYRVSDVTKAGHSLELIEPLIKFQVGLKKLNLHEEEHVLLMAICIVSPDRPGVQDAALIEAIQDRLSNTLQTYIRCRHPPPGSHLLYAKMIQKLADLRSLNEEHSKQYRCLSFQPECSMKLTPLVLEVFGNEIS
Peroxisome proliferator-activated receptor delta (Homo sapiens), sequence (Q03181 whole entry, looked up): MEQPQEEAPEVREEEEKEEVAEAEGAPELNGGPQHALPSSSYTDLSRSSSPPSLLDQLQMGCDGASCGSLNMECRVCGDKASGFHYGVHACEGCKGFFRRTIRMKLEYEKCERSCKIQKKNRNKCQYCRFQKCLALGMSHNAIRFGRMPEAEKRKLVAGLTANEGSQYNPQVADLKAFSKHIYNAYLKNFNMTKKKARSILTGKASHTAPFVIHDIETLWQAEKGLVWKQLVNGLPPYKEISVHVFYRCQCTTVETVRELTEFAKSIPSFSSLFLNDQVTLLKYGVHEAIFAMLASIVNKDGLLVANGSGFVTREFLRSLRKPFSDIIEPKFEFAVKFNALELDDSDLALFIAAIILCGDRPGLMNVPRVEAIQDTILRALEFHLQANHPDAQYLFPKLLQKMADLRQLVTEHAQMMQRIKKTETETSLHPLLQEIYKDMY
Thyroid hormone receptor beta (Homo sapiens), sequence (P10828 whole entry, looked up): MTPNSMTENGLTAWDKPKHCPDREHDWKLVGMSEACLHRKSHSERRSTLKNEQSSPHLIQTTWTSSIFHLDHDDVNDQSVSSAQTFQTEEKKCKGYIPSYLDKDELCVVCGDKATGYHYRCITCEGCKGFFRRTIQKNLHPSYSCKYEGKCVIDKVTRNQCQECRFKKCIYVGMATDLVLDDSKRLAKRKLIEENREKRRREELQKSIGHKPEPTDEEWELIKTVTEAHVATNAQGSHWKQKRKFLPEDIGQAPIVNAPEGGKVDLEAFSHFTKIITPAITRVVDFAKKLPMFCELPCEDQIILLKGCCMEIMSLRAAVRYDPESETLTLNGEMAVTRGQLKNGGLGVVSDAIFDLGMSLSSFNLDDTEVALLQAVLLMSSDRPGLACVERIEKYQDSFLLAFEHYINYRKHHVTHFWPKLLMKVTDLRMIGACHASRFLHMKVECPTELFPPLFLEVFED
Estrogen receptor (Homo sapiens), sequence (P03372 whole entry, looked up): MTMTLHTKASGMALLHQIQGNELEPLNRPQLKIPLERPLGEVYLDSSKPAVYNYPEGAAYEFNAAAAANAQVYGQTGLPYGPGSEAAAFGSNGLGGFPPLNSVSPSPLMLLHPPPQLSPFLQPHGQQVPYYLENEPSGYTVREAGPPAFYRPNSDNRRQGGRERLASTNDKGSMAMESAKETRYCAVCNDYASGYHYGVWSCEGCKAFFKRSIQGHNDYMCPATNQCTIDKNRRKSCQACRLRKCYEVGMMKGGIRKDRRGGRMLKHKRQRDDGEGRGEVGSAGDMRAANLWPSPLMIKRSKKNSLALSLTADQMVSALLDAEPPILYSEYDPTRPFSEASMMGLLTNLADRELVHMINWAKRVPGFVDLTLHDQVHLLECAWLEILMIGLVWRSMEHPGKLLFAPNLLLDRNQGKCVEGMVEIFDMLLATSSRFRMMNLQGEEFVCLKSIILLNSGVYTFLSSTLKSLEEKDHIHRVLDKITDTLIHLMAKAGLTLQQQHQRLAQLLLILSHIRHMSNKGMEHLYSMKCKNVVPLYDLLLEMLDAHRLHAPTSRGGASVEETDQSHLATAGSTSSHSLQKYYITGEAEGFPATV
Glucocorticoid receptor (Homo sapiens), sequence (P04150 whole entry, looked up): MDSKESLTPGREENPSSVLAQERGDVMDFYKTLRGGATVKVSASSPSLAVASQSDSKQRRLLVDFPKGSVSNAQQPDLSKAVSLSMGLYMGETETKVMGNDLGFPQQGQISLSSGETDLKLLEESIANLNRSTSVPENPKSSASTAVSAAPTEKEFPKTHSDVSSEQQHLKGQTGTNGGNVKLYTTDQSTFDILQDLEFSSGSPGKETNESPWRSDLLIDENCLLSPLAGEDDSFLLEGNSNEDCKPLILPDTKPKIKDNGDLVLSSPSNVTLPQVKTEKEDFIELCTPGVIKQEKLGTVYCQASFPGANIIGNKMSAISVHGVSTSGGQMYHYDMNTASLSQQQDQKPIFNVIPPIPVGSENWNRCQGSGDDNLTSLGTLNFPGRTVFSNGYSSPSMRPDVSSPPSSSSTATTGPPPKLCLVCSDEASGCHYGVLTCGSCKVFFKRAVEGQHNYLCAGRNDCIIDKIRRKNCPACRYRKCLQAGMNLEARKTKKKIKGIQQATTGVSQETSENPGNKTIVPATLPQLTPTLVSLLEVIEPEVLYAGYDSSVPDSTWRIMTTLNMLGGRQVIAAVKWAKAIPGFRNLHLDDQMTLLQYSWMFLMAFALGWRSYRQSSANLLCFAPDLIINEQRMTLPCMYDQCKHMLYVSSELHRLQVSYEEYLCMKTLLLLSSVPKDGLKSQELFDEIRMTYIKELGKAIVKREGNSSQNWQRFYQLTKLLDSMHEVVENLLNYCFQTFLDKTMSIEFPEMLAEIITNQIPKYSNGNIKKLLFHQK
Retinoic acid receptor RXR-alpha (Homo sapiens), sequence (P19793 whole entry, looked up): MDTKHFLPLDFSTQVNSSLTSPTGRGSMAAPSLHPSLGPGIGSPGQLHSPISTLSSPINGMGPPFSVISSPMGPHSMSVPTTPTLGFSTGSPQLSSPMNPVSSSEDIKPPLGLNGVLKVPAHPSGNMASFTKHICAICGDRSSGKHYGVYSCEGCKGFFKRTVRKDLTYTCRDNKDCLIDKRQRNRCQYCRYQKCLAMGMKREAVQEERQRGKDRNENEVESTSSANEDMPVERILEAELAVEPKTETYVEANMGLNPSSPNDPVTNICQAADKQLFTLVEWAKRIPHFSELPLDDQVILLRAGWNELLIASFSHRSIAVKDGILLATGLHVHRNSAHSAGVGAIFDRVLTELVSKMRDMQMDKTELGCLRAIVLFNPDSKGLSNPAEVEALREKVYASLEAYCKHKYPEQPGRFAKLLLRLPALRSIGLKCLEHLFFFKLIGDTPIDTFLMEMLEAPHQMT

Regarding `Brc1c(Br)c(Br)c(Br)c(Br)c1Br`, the Potency result in [1], in experiment [2], in experiment [3], in experiment [5], in experiment [6] and in [8] was “inactive” throughout. The Potency entry in experiment [9], in experiment [15] and in [17] was “inactive” each time. Further, the call in [4] was inactive. Moreover, the max response in [7] is -7.75%; in experiment [10], -6.9%; in [11], 0.275% (inactive); in experiment [14] it was -0.494% (inactive); in [16] it was 3.38% (inactive). The activation in experiment [12] was 2.23% (inactive); in experiment [13] it was 2.18% (inactive).
With `CS(=O)(=O)c1cc(C(F)(F)F)ccc1C(=O)c1cnoc1C1CC1`, the Potency result in experiment [1], in experiment [2], in experiment [6], in experiment [18], in experiment [9] and in experiment [15] was “inactive” throughout. In experiment [17], the Potency entry was “inactive”. Also, the max response was -9.9% in experiment [10]; -4.05% (inactive) in [11]; -3.75% (inactive) in experiment [14]; -9.62% (inactive) in experiment [16]; -14.1% (inactive) in experiment [19]. Also, the activation is -1.28% (inactive) in [12] and -0.804% (inactive) in [13].
Turning to `CCCN(CC)CC1COC2(CCC(C(C)(C)C)CC2)O1` (stereo not given), the Potency result in [1], in experiment [2], in experiment [3], in experiment [18], in [8] and in [9] was “inactive” each time. Besides, the Potency result in experiment [15] and in experiment [17] was “inactive” each time. Further, the compound was called inactive in [4]. Moreover, the max response in [10] was -13.8%; in experiment [11] it was -5.06% (inactive); in experiment [14], 0.269% (inactive); in experiment [16], -11.5% (inactive); in [19], -13.1% (inactive). Further, the activation in experiment [12] is -4.98% (inactive); in [13], -1.94% (inactive).
In the case of `O=C(O)c1nc(Cl)ccc1Cl`, the Potency entry in [1], in experiment [2], in [3], in experiment [8], in [9] and in [15] was “inactive” throughout. Besides, the Potency entry in experiment [17] was “inactive”. Moreover, the max response in experiment [7] was 15.6% and -18.9%; in experiment [10] it was -5.13% and -14.7%; in experiment [11], -18.6% (inactive) and -6.7% (inactive); in [16], -0.246% (inactive) and 14% (inactive); in [19], -0.844% (inactive) and 6.6% (inactive). Moreover, in experiment [20], the activity change % (negative = inhibition) is -7.12% (inactive). Besides, the activation in experiment [12] is 3.37% (inactive); in [13], 0.739% (inactive) and -2.14% (inactive).
`CC(C)C(=O)OCC(C)(C)C(OC(=O)C(C)C)C(C)C` (stereo not given): the Potency result in experiment [1], in experiment [2], in [3], in experiment [5], in experiment [6] and in experiment [18] was “inactive” throughout. The Potency result in experiment [8], in [9] and in [17] was “inactive” each time. For the same compound, the outcome in experiment [4] was inactive. In addition, the max response in [7] is -9.99%; in [10], -5.68%; in experiment [11], -12.8% (inactive); in [14], -1.27% (inactive); in experiment [16], -12.6% (inactive). The activity change % (negative = inhibition) in experiment [20] was 4.21% (inactive). The activation is -0.206% (inactive) in experiment [12] and 1.77% (inactive) in experiment [13].
Take `Oc1ccc(C2(c3ccc(O)cc3)c3ccccc3-c3ccccc32)cc1`: the Potency in [1] is 15.8 µM [inhibitor] (active); in experiment [3] it was 44.7 µM (active); in experiment [12] it was 39.8 µM (active); in experiment [17], 31.6 µM (active). Further, the Potency entry in experiment [2] was “inactive”. The call in [4] was inactive. In addition, the activation in [13] was -0.464% (inactive). Also, the max response is -1.22% (inactive) in experiment [14], -12.4% (inactive) in experiment [16] and -3.45% (inactive) in [19].

These data come from PubChem BioAssay (NCATS).
